# Data taken from PubChem BioAssay (EPA / NIEHS).
# Records with an inconclusive call do not appear. Calls of active or inactive are those of the source. The calls were made as follows, unless noted: active = hit-call score of the fitted dose curve at least 0.9, where 1 is the maximum; inconclusive = response in the unintended direction; inactive = score below 0.9.
# Experiments:
# [1] = BSK_3C_Proliferation: Cell Proliferation Assessment in the BioMAP Diversity Plus: 3C Assay (AID 2283006; active = hit-call score of the fitted dose curve at least 0.9, where 1 is the maximum; inactive = score below 0.9;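 also: potency may reflect either rise or fall in cell number versus DMSO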); conditions: primary human endothelial cells (HUVEC)
# Procedure, shortened: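 Read-out is total protein by SRB absorbance at 560 nm, taken as a proxy for relative cell number. Primary human umbilical vein endothelium cultured below confluence was dosed for 48 h, TCA-fixed and SRB-stained; curves were fitted bidirectionally versus DMSO.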
# [2] = molecular target: Peroxisome proliferator-activated receptor gamma (Homo sapiens) (UniProt P37231); test: ATG_PPARg_TRANS: Attagene TRANS-FACTORIAL HepG2 Assay for human Peroxisome Proliferator-activated Receptor-gamma (PPARg) (AID 2283007)
# Sequence of Peroxisome proliferator-activated receptor gamma (Homo sapiens) (P37231 whole entry, looked up, the tested form may be a part): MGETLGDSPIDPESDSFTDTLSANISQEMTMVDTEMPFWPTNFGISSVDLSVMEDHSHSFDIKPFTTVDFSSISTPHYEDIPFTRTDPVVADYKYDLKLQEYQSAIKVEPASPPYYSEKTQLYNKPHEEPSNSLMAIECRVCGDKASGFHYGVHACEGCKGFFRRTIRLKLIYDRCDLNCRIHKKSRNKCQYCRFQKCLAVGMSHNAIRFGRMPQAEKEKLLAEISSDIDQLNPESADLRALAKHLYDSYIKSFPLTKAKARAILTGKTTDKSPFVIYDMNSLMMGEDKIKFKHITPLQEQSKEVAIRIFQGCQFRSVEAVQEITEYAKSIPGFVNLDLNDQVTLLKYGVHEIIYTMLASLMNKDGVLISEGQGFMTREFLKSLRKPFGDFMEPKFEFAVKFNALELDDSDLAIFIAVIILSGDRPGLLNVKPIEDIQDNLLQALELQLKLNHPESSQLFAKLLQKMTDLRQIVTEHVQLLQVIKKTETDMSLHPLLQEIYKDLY
# Procedure, shortened: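 Chimeric NR-Gal4 transactivation is measured in transiently transfected HepG2 cells by reporter mRNA induction at 24 h. Detection uses RT-PCR with fluorescent labelling and capillary electrophoresis; DMSO defines baseline.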
# [3] = molecular target: Nuclear receptor subfamily 1 group I member 2 (Homo sapiens) (UniProt O75469); test: ATG_PXR_TRANS: Attagene TRANS-FACTORIAL HepG2 Assay for human Pregnane X Receptor (PXR) (AID 2283008)
# Sequence of Nuclear receptor subfamily 1 group I member 2 (Homo sapiens) (O75469 whole entry, looked up, the tested form may be a part): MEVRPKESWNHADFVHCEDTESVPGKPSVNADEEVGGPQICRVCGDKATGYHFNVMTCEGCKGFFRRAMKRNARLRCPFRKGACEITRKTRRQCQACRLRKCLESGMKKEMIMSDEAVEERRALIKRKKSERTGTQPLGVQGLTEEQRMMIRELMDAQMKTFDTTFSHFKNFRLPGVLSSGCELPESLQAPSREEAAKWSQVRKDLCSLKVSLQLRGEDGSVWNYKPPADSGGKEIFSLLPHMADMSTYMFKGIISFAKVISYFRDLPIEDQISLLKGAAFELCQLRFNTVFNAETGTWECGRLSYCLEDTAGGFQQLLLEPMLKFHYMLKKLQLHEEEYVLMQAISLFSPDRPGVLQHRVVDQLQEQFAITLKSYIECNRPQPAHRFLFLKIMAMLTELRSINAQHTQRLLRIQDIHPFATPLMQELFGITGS
# Procedure, shortened: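 Measures mRNA induction of a GAL4-UAS-driven reporter in human HepG2 cells transiently expressing PXR fused to Gal4, following 24 h treatment. DMSO served as negative control and baseline.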
# [4] = molecular target: Retinoic acid receptor RXR-alpha (Homo sapiens) (UniProt P19793); test: ATG_RXRa_TRANS: Attagene TRANS-FACTORIAL HepG2 Assay for human Retinoid X Receptor alpha (RXRa) (AID 2283012)
# Sequence of Retinoic acid receptor RXR-alpha (Homo sapiens) (P19793 whole entry, looked up, the tested form may be a part): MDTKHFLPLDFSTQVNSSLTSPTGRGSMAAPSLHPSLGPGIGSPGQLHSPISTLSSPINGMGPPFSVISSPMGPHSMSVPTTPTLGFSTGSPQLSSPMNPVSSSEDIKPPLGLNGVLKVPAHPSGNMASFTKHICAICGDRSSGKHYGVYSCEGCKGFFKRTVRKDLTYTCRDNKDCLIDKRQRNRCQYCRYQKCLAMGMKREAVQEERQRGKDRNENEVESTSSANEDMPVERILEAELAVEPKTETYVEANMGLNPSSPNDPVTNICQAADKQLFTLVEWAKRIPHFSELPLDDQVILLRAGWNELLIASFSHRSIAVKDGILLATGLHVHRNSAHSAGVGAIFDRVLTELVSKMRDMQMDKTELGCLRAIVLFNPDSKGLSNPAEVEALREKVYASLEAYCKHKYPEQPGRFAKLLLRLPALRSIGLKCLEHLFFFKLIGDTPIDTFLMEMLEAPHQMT
# Procedure, shortened: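 Transient transfection of human HepG2 with multiple GAL4-UAS reporter constructs; 24 h compound exposure; total RNA isolated, reverse-transcribed, PCR-amplified, 6-FAM labelled, HpaI-cut, resolved by capillary electrophoresis. Positive-direction fit versus DMSO.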
# [5] = molecular target: human Retinoid X Receptor beta (RXRb), RXRB (gene 6257) (UniProt P28702); test: ATG_RXRb_TRANS: Attagene TRANS-FACTORIAL HepG2 Assay for human Retinoid X Receptor beta (RXRb) (AID 2283013)
# Sequence of human Retinoid X Receptor beta (RXRb), RXRB (gene 6257) (P28702 whole entry, looked up, the tested form may be a part): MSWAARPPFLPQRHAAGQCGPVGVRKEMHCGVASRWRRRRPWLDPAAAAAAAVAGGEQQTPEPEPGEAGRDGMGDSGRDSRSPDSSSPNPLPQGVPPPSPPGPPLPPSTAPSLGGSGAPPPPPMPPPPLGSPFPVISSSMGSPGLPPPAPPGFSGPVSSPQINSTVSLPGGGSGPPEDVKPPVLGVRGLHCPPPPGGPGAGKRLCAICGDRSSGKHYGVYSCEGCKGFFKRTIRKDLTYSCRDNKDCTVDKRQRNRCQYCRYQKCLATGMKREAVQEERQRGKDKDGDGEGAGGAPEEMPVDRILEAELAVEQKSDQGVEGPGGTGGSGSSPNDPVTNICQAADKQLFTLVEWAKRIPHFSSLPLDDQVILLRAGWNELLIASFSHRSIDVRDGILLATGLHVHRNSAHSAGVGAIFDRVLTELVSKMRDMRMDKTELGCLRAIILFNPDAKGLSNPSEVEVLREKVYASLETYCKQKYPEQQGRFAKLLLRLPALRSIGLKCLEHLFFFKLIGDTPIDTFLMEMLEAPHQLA
# Procedure, shortened: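 Transfect HepG2 with GAL4-UAS multi-reporter constructs (chimeric NR-Gal4, TRANS format); dose compound 24 h; isolate RNA, RT-PCR, FAM primer extension, HpaI digest; quantify by capillary electrophoresis; positive direction vs DMSO.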
# [6] = read-out: E-selectin (Homo sapiens) (UniProt P16581); test: BSK_3C_Eselectin: BioMAP Diversity Plus: 3C Assay for Eselectin Biomarker Activity (AID 2283015; active = hit-call score of the fitted dose curve at least 0.9, where 1 is the maximum; inactive = score below 0.9); conditions: primary human endothelial cells (HUVEC); actives raise or lower the signal
# Procedure, shortened: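 HUVEC, 3C stimulation; compound exposure 24 h; E-selectin by ELISA; gain- or loss-of-signal fitted bidirectionally vs DMSO baseline.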
# [7] = read-out: Interleukin-1 alpha (IL1a), IL1A (gene 3552); test: BSK_BE3C_IL1a: BioMAP Diversity Plus: BE3C Assay for Interleukin-1 alpha (IL1a) Biomarker Activity (AID 2283016; active = hit-call score of the fitted dose curve at least 0.9, where 1 is the maximum; inactive = score below 0.9); conditions: primary human bronchial epithelial cells; actives raise or lower the signal
# Procedure, shortened: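 BE3C primary human bronchial epithelium; cpd 24 h; IL-1a by ELISA; bidirectional fit vs DMSO; parallel SRB (0.1% SRB, 10% TCA fix, 560 nm) for cytotoxicity.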
# [8] = read-out: Monocyte Chemoattractant Protein-1 (MCP1), CCL2 (gene 6347); test: BSK_4H_MCP1: BioMAP Diversity Plus: 4H Assay for Monocyte Chemoattractant Protein-1 (MCP1) Biomarker Activity (AID 2283018; active = hit-call score of the fitted dose curve at least 0.9, where 1 is the maximum; inactive = score below 0.9); conditions: primary human endothelial cells (HUVEC); actives raise or lower the signal
# Procedure, shortened: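 ELISA read-out of MCP-1 from human vascular endothelial primary cells taken at 24 hours after compound exposure. Activity was fitted in both directions relative to DMSO, which served as negative control.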
# [9] = read-out: Human Leukocyte Antigen - DR isotype (HLADR), HLA-DRA (gene 3122); test: BSK_3C_HLADR: BioMAP Diversity Plus: 3C Assay for Human Leukocyte Antigen - DR isotype (HLADR) Biomarker Activity (AID 2283019; active = hit-call score of the fitted dose curve at least 0.9, where 1 is the maximum; inactive = score below 0.9); conditions: primary human endothelial cells (HUVEC); actives raise or lower the signal
# Procedure, shortened: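 HUVEC, 3C stimulation, 24 h post-dose; HLA-DR by ELISA; bidirectional curve fit vs DMSO baseline; gain or loss of signal scored.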
# [10] = read-out: Interleukin-8 (IL8), CXCL8 (gene 3576); test: BSK_3C_IL8: BioMAP Diversity Plus: 3C Assay for Interleukin-8 (IL8) Biomarker Activity (AID 2283020; active = hit-call score of the fitted dose curve at least 0.9, where 1 is the maximum; inactive = score below 0.9); conditions: primary human endothelial cells (HUVEC); actives raise or lower the signal
# Procedure, shortened: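 ELISA read-out of IL-8 from human umbilical vein endothelium, measured 24 h after chemical dosing. Activity is expressed relative to DMSO negative control, with both increases and decreases fitted.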
# [11] = BSK_3C_SRB: Viability Assessment in the BioMAP Diversity Plus: 3C Assay (AID 2283023; active = hit-call score of the fitted dose curve at least 0.9, where 1 is the maximum; inactive = score below 0.9;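 also: cells read 24 h after compound dosing; fitted both ways against DMSO so a hit may be signal rise or drop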); conditions: primary human endothelial cells (HUVEC)
# Procedure, shortened: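 HUVEC, 24 h post-dose; 10% TCA fix, 0.1% SRB stain, A560 nm. Bidirectional curve fit vs DMSO negative control.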
# [12] = read-out: Matrix Metallopeptidase 1 (MMP1), MMP1 (gene 4312); test: BSK_BE3C_MMP1: BioMAP Diversity Plus: BE3C Assay for Matrix Metallopeptidase 1 (MMP1) Biomarker Activity (AID 2283024; active = hit-call score of the fitted dose curve at least 0.9, where 1 is the maximum; inactive = score below 0.9); conditions: primary human bronchial epithelial cells; actives raise or lower the signal
# Procedure, shortened: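 Human bronchial epithelial cells (BE3C system) exposed to compound for 24 h; MMP1 then quantified by ELISA. Activity was fitted in both directions relative to DMSO.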
# [13] = molecular target: human Vitamin D Receptor (VDR), VDR (gene 7421) (UniProt P11473); test: ATG_VDR_TRANS: Attagene TRANS-FACTORIAL HepG2 Assay for human Vitamin D Receptor (VDR) (AID 2283022)
# Sequence of human Vitamin D Receptor (VDR), VDR (gene 7421) (P11473 whole entry, looked up, the tested form may be a part): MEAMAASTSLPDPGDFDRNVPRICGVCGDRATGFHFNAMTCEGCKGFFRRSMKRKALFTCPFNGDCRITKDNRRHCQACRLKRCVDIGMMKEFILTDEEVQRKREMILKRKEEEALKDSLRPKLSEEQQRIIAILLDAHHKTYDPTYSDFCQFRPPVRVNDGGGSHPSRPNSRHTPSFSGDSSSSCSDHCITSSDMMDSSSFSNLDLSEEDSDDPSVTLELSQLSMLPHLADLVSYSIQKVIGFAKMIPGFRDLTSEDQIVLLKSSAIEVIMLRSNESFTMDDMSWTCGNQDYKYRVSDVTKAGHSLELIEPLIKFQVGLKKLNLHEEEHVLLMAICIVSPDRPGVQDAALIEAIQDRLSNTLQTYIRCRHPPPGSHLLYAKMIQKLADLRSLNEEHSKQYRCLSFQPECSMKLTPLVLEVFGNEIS
# Procedure, shortened: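 RT-PCR/capillary electrophoresis read-out of reporter mRNA induction in transiently transfected HepG2; 24 h dosing; chimeric NR-Gal4 (TRANS format); gain-of-signal fit against DMSO baseline.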
# [14] = molecular target: human Retinoic Acid Receptor gamma (RARg), RARG (gene 5916) (UniProt P13631); test: ATG_RARg_TRANS: Attagene TRANS-FACTORIAL HepG2 Assay for human Retinoic Acid Receptor gamma (RARg) (AID 2283009)
# Sequence of human Retinoic Acid Receptor gamma (RARg), RARG (gene 5916) (P13631 whole entry, looked up): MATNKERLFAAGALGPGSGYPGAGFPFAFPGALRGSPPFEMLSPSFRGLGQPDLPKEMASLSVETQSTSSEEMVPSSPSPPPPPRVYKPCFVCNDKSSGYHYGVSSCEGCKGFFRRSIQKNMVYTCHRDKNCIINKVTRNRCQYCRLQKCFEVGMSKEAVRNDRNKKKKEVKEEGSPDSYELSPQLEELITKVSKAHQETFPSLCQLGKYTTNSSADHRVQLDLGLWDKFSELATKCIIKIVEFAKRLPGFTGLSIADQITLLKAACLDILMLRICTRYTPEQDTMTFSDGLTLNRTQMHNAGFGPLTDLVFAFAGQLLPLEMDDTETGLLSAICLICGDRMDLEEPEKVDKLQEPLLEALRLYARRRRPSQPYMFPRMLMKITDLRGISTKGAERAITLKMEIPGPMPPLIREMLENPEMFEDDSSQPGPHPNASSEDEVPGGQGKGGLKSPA
# Procedure, shortened: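 Transient transfection of HepG2 with multi-reporter constructs, then 24 h chemical treatment. Total RNA isolated, reverse-transcribed, PCR-amplified, fluorescently labelled and resolved by capillary electrophoresis; activity scored as mRNA induction versus DMSO.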
# [15] = molecular target: human RAR-related Orphan Receptor beta (RORb), RORB (gene 6096) (UniProt Q92753); test: ATG_RORb_TRANS: Attagene TRANS-FACTORIAL HepG2 Assay for human RAR-related Orphan Receptor beta (RORb) (AID 2283010)
# Sequence of human RAR-related Orphan Receptor beta (RORb), RORB (gene 6096) (Q92753 whole entry, looked up, the tested form may be a part): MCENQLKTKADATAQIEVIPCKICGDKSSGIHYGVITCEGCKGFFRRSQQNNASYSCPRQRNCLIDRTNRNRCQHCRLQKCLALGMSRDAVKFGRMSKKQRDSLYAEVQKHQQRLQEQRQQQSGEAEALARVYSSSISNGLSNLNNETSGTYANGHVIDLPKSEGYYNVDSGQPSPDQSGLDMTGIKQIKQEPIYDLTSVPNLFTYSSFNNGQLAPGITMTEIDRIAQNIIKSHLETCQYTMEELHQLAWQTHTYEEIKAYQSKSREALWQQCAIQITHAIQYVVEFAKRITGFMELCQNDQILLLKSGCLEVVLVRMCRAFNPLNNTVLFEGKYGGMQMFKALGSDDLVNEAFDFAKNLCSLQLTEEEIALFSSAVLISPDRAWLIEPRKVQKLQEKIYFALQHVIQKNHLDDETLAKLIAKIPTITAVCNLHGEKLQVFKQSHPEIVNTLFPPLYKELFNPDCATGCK
# Procedure, shortened: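 Readout is reporter-gene mRNA induction, detected as fluorescence after RT-PCR and capillary electrophoresis, fitted for gain of signal against DMSO controls. Transiently transfected HepG2 liver cells carrying GAL4-UAS reporter constructs were treated for 24 hours.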
# [16] = molecular target: human RAR-related Orphan Receptor gamma (RORg), RORC (gene 6097) (UniProt P51449); test: ATG_RORg_TRANS: Attagene TRANS-FACTORIAL HepG2 Assay for human RAR-related Orphan Receptor gamma (RORg) (AID 2283011)
# Sequence of human RAR-related Orphan Receptor gamma (RORg), RORC (gene 6097) (P51449 whole entry, looked up, the tested form may be a part): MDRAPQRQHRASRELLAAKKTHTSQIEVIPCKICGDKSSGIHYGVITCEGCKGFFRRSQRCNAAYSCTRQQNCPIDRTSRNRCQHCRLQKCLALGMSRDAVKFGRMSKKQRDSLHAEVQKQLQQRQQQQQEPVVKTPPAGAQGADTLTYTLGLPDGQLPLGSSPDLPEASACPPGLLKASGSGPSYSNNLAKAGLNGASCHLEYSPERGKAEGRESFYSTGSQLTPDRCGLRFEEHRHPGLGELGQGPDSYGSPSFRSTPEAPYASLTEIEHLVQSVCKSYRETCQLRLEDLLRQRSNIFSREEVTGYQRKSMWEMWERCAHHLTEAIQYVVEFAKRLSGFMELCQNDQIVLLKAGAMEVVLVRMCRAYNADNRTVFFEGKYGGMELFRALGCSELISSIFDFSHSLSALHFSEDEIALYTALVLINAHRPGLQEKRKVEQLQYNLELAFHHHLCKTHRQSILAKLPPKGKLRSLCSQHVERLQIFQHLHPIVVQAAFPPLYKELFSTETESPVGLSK
# Procedure, shortened: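 Transient MRTU transfection of HepG2 (TRANS format, exogenous NR-Gal4 chimera). 24 h dosing. Total RNA → oligo(dT) RT → PCR → 6-FAM labelling → HpaI cut → CE. Gain vs DMSO.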
# [17] = molecular target: human Thyroid Receptor alpha (THRa1), THRA (gene 7067) (UniProt P10827); test: ATG_THRa1_TRANS: Attagene TRANS-FACTORIAL HepG2 Assay for human Thyroid Receptor alpha (THRa1) (AID 2283014)
# Sequence of human Thyroid Receptor alpha (THRa1), THRA (gene 7067) (P10827 whole entry, looked up, the tested form may be a part): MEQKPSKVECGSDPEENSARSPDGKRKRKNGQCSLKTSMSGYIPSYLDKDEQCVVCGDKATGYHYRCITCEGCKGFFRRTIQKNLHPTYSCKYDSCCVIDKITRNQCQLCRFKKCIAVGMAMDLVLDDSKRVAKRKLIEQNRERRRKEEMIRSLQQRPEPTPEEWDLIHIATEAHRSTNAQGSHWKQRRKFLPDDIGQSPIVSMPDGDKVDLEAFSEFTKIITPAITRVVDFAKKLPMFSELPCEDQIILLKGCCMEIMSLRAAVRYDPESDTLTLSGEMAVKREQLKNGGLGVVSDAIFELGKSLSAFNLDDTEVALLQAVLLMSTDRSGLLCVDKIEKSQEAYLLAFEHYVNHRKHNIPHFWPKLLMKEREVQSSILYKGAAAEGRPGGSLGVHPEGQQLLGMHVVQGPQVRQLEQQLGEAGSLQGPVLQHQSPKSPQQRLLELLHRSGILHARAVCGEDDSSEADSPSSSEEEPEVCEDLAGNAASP
# Procedure, shortened: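 Transient HepG2 transfection, NR-Gal4 chimera driving GAL4-UAS reporters; 24 h compound exposure; total RNA, oligo(dT) RT, PCR, fluorescent primer extension, capillary electrophoresis. Upward direction vs DMSO control.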
# Sequence of E-selectin (Homo sapiens) (P16581 whole entry, looked up): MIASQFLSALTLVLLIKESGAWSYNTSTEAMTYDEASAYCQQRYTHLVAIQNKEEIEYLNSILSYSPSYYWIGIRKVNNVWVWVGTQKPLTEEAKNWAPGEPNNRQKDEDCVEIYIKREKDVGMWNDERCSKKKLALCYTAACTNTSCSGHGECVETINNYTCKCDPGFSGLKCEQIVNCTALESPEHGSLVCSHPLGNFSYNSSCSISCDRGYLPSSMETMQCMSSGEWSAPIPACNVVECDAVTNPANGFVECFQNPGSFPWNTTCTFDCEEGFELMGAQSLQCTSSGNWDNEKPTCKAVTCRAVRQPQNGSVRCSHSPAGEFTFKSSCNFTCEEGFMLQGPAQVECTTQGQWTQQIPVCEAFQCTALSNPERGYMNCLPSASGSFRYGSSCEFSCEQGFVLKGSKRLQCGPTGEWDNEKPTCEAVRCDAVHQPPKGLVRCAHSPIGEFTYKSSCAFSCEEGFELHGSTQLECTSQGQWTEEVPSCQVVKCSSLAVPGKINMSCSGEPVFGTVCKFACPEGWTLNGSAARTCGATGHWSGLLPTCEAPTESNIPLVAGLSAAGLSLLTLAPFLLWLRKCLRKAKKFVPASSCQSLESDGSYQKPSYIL
smiles,measurement,setting,value
CCOC(=O)CCN(SN(C)C(=O)Oc1cccc2c1OC(C)(C)C2)C(C)C,AC50,[1],23.3 µM (active)
same,AC50,[2],0.713 µM (active)
same,AC50,[3],14.5 µM (active)
same,outcome,[4],inactive
same,AC50,[5],37.8 µM (active)
same,AC50,[6],20 µM (active)
same,outcome,[7],inactive
same,AC50,[8],31.6 µM (active)
same,AC50,[9],14.2 µM (active)
same,AC50,[10],3.97 µM (active)
same,outcome,[11],inactive
same,outcome,[12],inactive
N#CCCC(Br)(C#N)CBr (centres undefined),AC50,[1],1.28 µM (active)
same,outcome,[2],inactive
same,outcome,[4],inactive
same,AC50,[6],10.6 µM (active)
same,AC50,[7],20 µM (active)
same,AC50,[8],5.77 µM (active)
same,AC50,[9],3.16 µM (active)
same,AC50,[10],8.39 µM (active)
same,outcome,[13],inactive
same,AC50,[11],5.06 µM (active)
same,AC50,[12],20 µM (active)
Cl[C@H]1OCCO[C@@H]1Cl,outcome,[2],inactive
same,outcome,[3],inactive
same,outcome,[14],inactive
same,outcome,[15],inactive
same,outcome,[16],inactive
same,outcome,[4],inactive
same,outcome,[5],inactive
same,outcome,[17],inactive
CC(F)(F)CC(F)(F)F,outcome,[2],inactive
same,outcome,[3],inactive
same,outcome,[14],inactive
same,outcome,[4],inactive
same,outcome,[5],inactive
same,outcome,[17],inactive
same,outcome,[13],inactive
O=C1C[C@@H]2OCC=C3CN4CC[C@]56c7ccccc7N1[C@H]5[C@H]2[C@H]3C[C@H]46,outcome,[2],inactive
same,outcome,[3],inactive
same,outcome,[14],inactive
same,outcome,[4],inactive
same,outcome,[17],inactive
Nc1ccc(Br)cc1,outcome,[2],inactive
same,outcome,[3],inactive
same,outcome,[15],inactive
same,outcome,[16],inactive
same,outcome,[4],inactive
same,outcome,[5],inactive
same,outcome,[17],inactive
CCOP(=S)(OCC)Oc1ccc(Cl)cc1Cl,outcome,[2],inactive
same,AC50,[3],3.85 µM (active)
same,outcome,[15],inactive
same,outcome,[16],inactive
same,outcome,[4],inactive
same,AC50,[5],27.6 µM (active)
same,outcome,[17],inactive
same,outcome,[13],inactive
CCCCN(CCCC)C(=S)S,AC50,[2],5.99 µM (active)
same,AC50,[3],5.69 µM (active)
same,outcome,[16],inactive
same,outcome,[4],inactive
same,outcome,[5],inactive
same,outcome,[17],inactive
same,outcome,[13],inactive
CC(=O)C(F)(F)C(F)(F)F,outcome,[2],inactive
same,outcome,[3],inactive
same,outcome,[4],inactive
same,outcome,[5],inactive
same,outcome,[17],inactive
ClCc1ccccc1CCl,AC50,[2],2.49 µM (active)
same,outcome,[3],inactive
same,outcome,[16],inactive
same,AC50,[4],57.4 µM (active)
same,outcome,[5],inactive
same,outcome,[17],inactive
same,outcome,[13],inactive
O=C(Cl)OCCOCCOC(=O)Cl,outcome,[2],inactive
same,outcome,[3],inactive
same,outcome,[15],inactive
same,outcome,[5],inactive
same,outcome,[13],inactive
Cc1cccc(C)c1NC(=O)CN1CCCC1=O,outcome,[2],inactive
same,outcome,[3],inactive
same,outcome,[4],inactive
BrCc1ccc(Br)cc1,outcome,[2],inactive
same,outcome,[3],inactive
same,outcome,[16],inactive
same,outcome,[13],inactive
